Compound activity (PubChem BioAssay)
FGF22 binding-1 = FGF22 (human) thermal shift binding. AID 651658. activity (Tm shift, normalised), % at 9.99 µM. recombinant FGF22 thermal shift, SYPRO orange fluorescence; percent of sucrose octasulfate shift, DMSO zero. 1.5% of 340,000 active. Q9HCT0;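 active means mean Tm shift, scaled 0 neutral to 100 positive control, at about 1.3% or above, every replicate too, limit read from the data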
Target sequence (Q9HCT0 whole entry, looked up): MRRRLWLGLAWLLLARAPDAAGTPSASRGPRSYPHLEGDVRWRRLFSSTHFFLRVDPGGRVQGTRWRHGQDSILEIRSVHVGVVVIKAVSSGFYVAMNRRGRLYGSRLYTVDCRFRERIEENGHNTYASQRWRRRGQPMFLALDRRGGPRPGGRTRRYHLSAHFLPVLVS
CASP6 VEID inh = caspase-6 (human) enzyme inhibition. purified caspase-6, Z-VEID-R110 cleavage fluorescence. inhibition, % at 12.5 µM. 0.53% of 350,000 active;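 active means mean inhibition across replicates at least about 35%, with every replicate also reaching that limit, limit read from the data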;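 further: 0% = median of neutral control wells and 100% = no fluorescence left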
Target sequence (P55212 24-179 limits assumed): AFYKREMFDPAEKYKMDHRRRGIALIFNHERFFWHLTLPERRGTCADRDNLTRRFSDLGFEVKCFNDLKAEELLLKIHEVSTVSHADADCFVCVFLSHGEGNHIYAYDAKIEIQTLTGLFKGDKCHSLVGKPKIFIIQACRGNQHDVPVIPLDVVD
Target sequence (P55212 194-293 limits assumed): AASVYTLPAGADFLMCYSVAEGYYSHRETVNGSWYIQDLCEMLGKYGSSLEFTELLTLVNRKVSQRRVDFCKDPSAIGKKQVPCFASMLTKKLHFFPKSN
ERAP1 HTS inh = ERAP1 (human) enzyme inhibition. AID 652197. Q9NZ08. inhibition, % at 10.7 µM. recombinant ERAP1, Leu-AMC fluorescence, 60 min. 0.15% of 340,000 active;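 active means mean replicate inhibition of at least 30%, or all replicates individually reaching that 30% level; inactive means mean below 30% and not every replicate reaching it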;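 further: 0% = neutral control wells and 100% = L-leucinethiol positive control wells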
SIRT5 block = blocks human SIRT5 desuccinylation of peptide; inhibition, % at 15 µM; 1.1% of 330,000 active; Q9NXA8; Purified SirT5, succinyl-peptide AMC, trypsin-coupled fluorescence; in the data active means inhibition above about 15%
FGF22 binding-2 = binders of human FGF22 by thermal shift | shares compounds with FGF22 binding-1 | recombinant FGF22 thermal shift, SYPRO orange fluorescence | thermal shift activity, °C (ΔTm) at 38 µM | 2% of 1,000 active | AID 720646;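 active means fitted rise in melting shift crosses a set limit at or below the top valid dose tested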
TSA no protein = counter-screen for FGF22 binders: compound-only thermal shift, no protein. shares compounds with FGF22 binding-1. compound-only SYPRO orange thermal shift counter-screen. AC50, µM (titrated, usually from 38 µM). 2% of 1,000 active;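 active means rising signal whose fitted curve reaches the 0.54 level within the top valid dose, showing a melting point, actives reach about 13 µM in these data; inactive means the rest, including activity in the opposite direction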; further: value is where the raw curve crosses a fixed level and not half-maximal
* hit, by the source's call; i = inactive; / = not tested or not shown; ! = not confirmed by another sample; [ ] = remark or other dose. Shown are actives, neighbours in structure and some others; about 3.1% of the full set was active somewhere.

SMILES	FGF22 binding-1	CASP6 VEID inh	ERAP1 HTS inh	SIRT5 block	FGF22 binding-2	TSA no protein
O=C(Nc1cccc2ccccc12)c1cccc([N+](=O)[O-])c1	1.7*	0	-2	-5	0.084	i
Cc1ccc(CCNc2ncnc(Cl)c2N)cc1	1.7*	0	-1	/	-0.12	i
COc1ccc(S(=O)(=O)Nc2cccc3c2O[C@@H](CN(C)Cc2ccncc2)[C@H](C)CN([C@@H](C)CO)C3=O)cc1	0	-1	0	-6	/	/
COc1ccc(C(=O)Nc2ccc3c(c2)C(=O)N(C)C[C@H](OC)[C@@H](C)CN(C(C)=O)[C@@H](C)CO3)cc1	0	/	3	0	/	/
NC(=O)c1ncn([C@@H]2O[C@H](CO)[C@@H](O)[C@H]2O)n1	0	1	-2	2	/	/
CCOc1ccc(N(CC(=O)NCCSc2ccccn2)S(=O)(=O)c2ccc(Cl)cc2)cc1	29*	/	3	-1	0.2	i
NS(=O)(=O)c1ccc(CCNC(=S)NC2CCCC2)cc1	0	1	-5	-1	/	/
CCNC(=O)C[C@H]1CC[C@@H]2[C@H](COC[C@H](O)CN2C(=O)C2CCOCC2)O1	27*	0	0	2	0.056	i
C[C@H]1CN([C@@H](C)CO)S(=O)(=O)c2ccc(C#Cc3ccncc3)cc2O[C@H]1CN(C)C(=O)Nc1ccc2c(c1)OCO2	1.4*	-1	1	-2	-0.24	i
O=C(Nc1ccccc1)Nc1ccc2nnsc2c1	2.1*	8	-11	-1	0.27	i
COc1ccc(NC(=O)Nc2ccc3c(c2)C(=O)N([C@@H](C)CO)C[C@H](C)[C@H](CN(C)Cc2ccccc2)O3)cc1	0	2	4	7	/	/
COc1ccc(-c2ccc3c(c2)O[C@@H](CN(C)C)[C@H](C)CN([C@@H](C)CO)S3(=O)=O)cc1	0	-1	0	-1	/	/
CN(C)CCCNC(=O)C[C@@H]1CC[C@@H]2[C@H](COC[C@@H](O)CN2S(=O)(=O)c2ccc(Cl)cc2)O1	0	/	/	/	/	/
CCc1nnc(NC(=O)CS(=O)(=O)Cc2ccccc2)s1	1.5*	2	3	-2	/	/
O=C(NCC(=O)N(CC1CCCO1)C(C(=O)NC1CCCCC1)c1cccnc1)c1cccs1 (stereo not given)	18*	-3	-6	-4	0.14	i
O=S(=O)(c1cccc2ccccc12)N1CCCCC1	0	2	2	6	/	/
O=C(C[C@@H]1CC[C@H]2[C@@H](COC[C@@H](O)CN2CC2CCOCC2)O1)NCC1CCCCC1	7.9*	1	-3	-3	-0.032	i
CO[C@@H]1CN(C)C(=O)c2ccc(NC(C)=O)cc2OC[C@@H](C)N(C(=O)Cc2ccccn2)C[C@H]1C	1.4*	3	3	3	0.036[42 µM]	i
Cc1ccc(S(=O)(=O)N2CCN(C(=O)c3cc(S(=O)(=O)N4CCOCC4)c(Cl)cc3Cl)CC2)cc1	0	5	-3	-1	/	/
COc1ccc(NC(=O)N(C)C[C@@H]2Oc3ccc(NS(=O)(=O)c4cccs4)cc3CC(=O)N([C@H](C)CO)C[C@H]2C)cc1	28*	/	/	/	-0.011	i
C=CCC[C@@H](Cc1ccc(F)cc1)C(=O)OC[C@@H](NC(=O)[C@@H](CC=C)CC(=O)N[C@@H](CO)Cc1ccccc1)C(C)(C)C	-1	2	1	/	/	/
O=C(C[C@H]1C=C[C@H](NC(=O)Nc2cc(F)ccc2F)[C@H](CO)O1)NCc1ccccn1	0	2	-1	0	/	/
COC(=O)c1cc(OC)c(OC)cc1NC(=O)c1ccccc1C	8.5*	0	-1	-1	0.14	i
O=C(C[C@@H]1CC[C@@H]2[C@H](COC[C@@H](O)CN2Cc2ccc(Oc3ccccc3)cc2)O1)N1CCCCC1	0	0	1	1	/	/
CCS(=O)(=O)NCCNc1ccc([N+](=O)[O-])cc1	1.5*	-4	6	3	-0.069	i
